# Measurements: the supplement of paper PMC9262897, “Low-cost anti-mycobacterial drug discovery using engineered E. coli” (Nature Communications, 2022)
# Where a name gives a salt, the structure may show the parent alone. ± gives the standard deviation of the averaged measurements.
# How the values were obtained:
# Assay in all cases: growth (OD600 after 10 h); higher = more growth (less inhibition)
# [1] = test system: E. coli TESEC Alr+ wild-type control; details: compound 0.1 mM; raw OD600 reference: median of DMSO wells 0.241, cell-free background 0.041
# Procedure: (§1)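 TESEC Mtb Alr E. coli, or the Alr+ wild-type control, in 384-well plates with Prestwick library compounds at 0.1 mM and 1% DMSO, across arabinose induction levels of 1E3 to 1E7 nM. Growth is read as OD600 after 10 h at 37 °C in triplicate biological replicates.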
# [2] = test system: E. coli TESEC Mtb Alr; details: compound 0.1 mM
# Procedure: as §1
# [3] = test system: E. coli TESEC Mtb Asd; details: compound 0.1 mM
# Procedure: (§2)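 TESEC E. coli strains in which the native enzyme is deleted and replaced by arabinose-inducible Mtb Asd, DapB, CysH or TrpD, each grown in its selective medium. Strains were screened against the Prestwick library at 0.1 mM and 1% DMSO in 384-well format at low and high arabinose induction. Growth is read as OD600 after 10 h in triplicate.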
# [4] = test system: E. coli TESEC Mtb DapB; details: compound 0.1 mM
# Procedure: as §2
# [5] = test system: E. coli TESEC Alr+ wild-type control; details: compound 0.1 mM; raw OD600 reference: median of DMSO wells 0.49, cell-free background 0.052
# Procedure: (§3)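 TESEC Mtb Alr E. coli (ΔaraC ΔtolC ΔentC Δalr ΔdadX, arabinose-inducible Mtb Alr) or the Alr+ wild-type control strain, grown in defined M9-fructose medium without D-alanine in 96-well plates with Prestwick library compounds at 0.1 mM and 1% DMSO. Low Alr induction is 0.1 µM arabinose and high induction is 10 mM arabinose.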
# [6] = test system: E. coli TESEC Mtb Alr; details: compound 0.1 mM; remark: listed apart in the source
# Procedure: as §3
# [7] = arabinose 1000 nM, raw OD600 reference: median of DMSO wells 0.294, cell-free background 0.041
# [8] = arabinose 10000 nM, raw OD600 reference: median of DMSO wells 0.264, cell-free background 0.041
# [9] = arabinose 100000 nM, raw OD600 reference: median of DMSO wells 0.201, cell-free background 0.041
# [10] = arabinose 1000000 nM, raw OD600 reference: median of DMSO wells 0.193, cell-free background 0.041
# [11] = arabinose 10000000 nM, raw OD600 reference: median of DMSO wells 0.146, cell-free background 0.041
# [12] = arabinose induction (level): High, raw OD600 reference: median of DMSO wells 0.331, cell-free background 0.041
# [13] = arabinose induction (level): Low, raw OD600 reference: median of DMSO wells 0.417, cell-free background 0.041
# [14] = arabinose induction (level): High, raw OD600 reference: median of DMSO wells […], cell-free background 0.041
# [15] = arabinose induction (level): Low, raw OD600 reference: median of DMSO wells 0.227, cell-free background 0.041
# [16] = arabinose 100 nM, raw OD600 reference: median of DMSO wells 0.413, cell-free background 0.052
# [17] = arabinose 10000000 nM, raw OD600 reference: median of DMSO wells […], cell-free background 0.052
Structure (SMILES),growth [1],"growth [2, 7]","growth [2, 8]","growth [2, 9]","growth [2, 10]","growth [2, 11]","growth [3, 12]","growth [3, 13]","growth [4, 14]","growth [4, 15]",growth [5],"growth [6, 16]","growth [6, 17]"
CC(C)/N=c1\cc2n(-c3ccc(Cl)cc3)c3ccccc3nc-2cc1Nc1ccc(Cl)cc1 [Clofazimine],0.158 ± 0.004,0.231 ± 0.016,0.154 ± 0.037,0.225 ± 0.023,0.0638 ± 0.0033,0.168 ± 0.013,0.247 ± 0.053,0.337 ± 0.11,0.248 ± 0.023,0.261 ± 0.012,0.154 ± 0.012,0.395 ± 0.031,0.06873 ± 0.00031
CC(C)C(=O)c1c(C(C)C)nn2ccccc12 [Ibudilast],0.163 ± 0.0085,0.221 ± 0.0062,0.245 ± 0.0022,0.148 ± 0.0046,0.134 ± 0.0043,0.127 ± 0.0043,0.183 ± 0.011,0.372 ± 0.032,0.194 ± 0.012,0.208 ± 0.038,0.49 ± 0.013,0.401 ± 0.0083,0.229 ± 0.0069
CN[C@@H]1[C@@H](O[C@H]2O[C@H](CO)[C@@H](N)[C@H](O)[C@H]2O)OC2C[C@@H](N)[C@@H](O[C@H]3[C@H](O)[C@@H](O)[C@H](N)C[C@@H]3N)OC2[C@@H]1O (stereo partly specified) [Apramycin],0.0408 ± 0.00099,0.045 ± 0.0037,0.03913 ± 0.00032,0.0442 ± 0.00091,0.0395 ± 0.0018,0.05653 ± 0.00029,0.0487 ± 0.0014,0.0476 ± 0.0012,0.0527 ± 0.0023,0.048 ± 0.0016,0.0798 ± 0.0039,0.0841 ± 0.008,0.133 ± 0.069
O=C(O)c1cc(-c2ccc(F)cc2F)ccc1O [Diflunisal],0.128 ± 0.0035,0.151 ± 0.018,0.105 ± 0.0038,0.119 ± 0.003,0.086 ± 0.0022,0.112 ± 0.0029,0.218 ± 0.059,0.139 ± 0.0027,0.172 ± 0.0032,0.17 ± 0.0045,0.279 ± 0.0091,0.248 ± 0.052,0.136 ± 0.006
CC(C)(C#N)c1cc(Cn2cncn2)cc(C(C)(C)C#N)c1 [Anastrozole],0.222 ± 0.0057,0.274 ± 0.0032,0.272 ± 0.0071,0.194 ± 0.009,0.183 ± 0.0054,0.13 ± 0.0054,0.339 ± 0.033,0.384 ± 0.038,0.194 ± 0.011,0.214 ± 0.028,0.483 ± 0.03,0.409 ± 0.0048,0.321 ± 0.016
CCOc1ccc2nc(S(N)(=O)=O)sc2c1 [Ethoxzolamide],0.2066 ± 0.0019,0.247 ± 0.0061,0.227 ± 0.0027,0.177 ± 0.024,0.134 ± 0.0057,0.122 ± 0.0034,0.283 ± 0.04,0.368 ± 0.045,0.172 ± 0.0065,0.187 ± 0.017,0.552 ± 0.11,0.426 ± 0.0093,0.214 ± 0.13
CCCCCCC[N+](CC)(CC)CCCCc1ccc(Cl)cc1 [Clofilium tosylate],0.03993 ± 0.00025,0.03923 ± 5.8e-05,0.039 ± 0.00017,0.03977 ± 0.00021,0.03863 ± 0.00025,0.0398 ± 0.00026,0.0468 ± 0.00026,0.0474 ± 0.00051,0.0462 ± 0.00046,0.0478 ± 0.0034,0.0487 ± 0.00091,0.0551 ± 0.0018,0.05213 ± 0.0004
CCCCCCCCNC(C)C(O)c1ccc(SC(C)C)cc1 (stereo unspecified) [Suloctidil],0.0763 ± 0.037,0.0398 ± 0.0011,0.0405 ± 0.00085,0.0403 ± 0.00044,0.0856 ± 0.078,0.0896 ± 0.085,0.191 ± 0.016,0.162 ± 0.074,0.153 ± 0.023,0.189 ± 0.019,0.0529 ± 0.0091,0.0587 ± 0.0041,0.0516 ± 0.00081
Cc1c(O)cccc1C(=O)N[C@@H](CSc1ccccc1)[C@H](O)CN1C[C@H]2CCCC[C@H]2C[C@H]1C(=O)NC(C)(C)C [Nelfinavir mesylate],0.279 ± 0.06,0.329 ± 0.0095,0.284 ± 0.031,0.323 ± 0.062,0.148 ± 0.0082,0.276 ± 0.041,0.215 ± 0.019,0.275 ± 0.015,0.197 ± 0.077,0.23 ± 0.086,0.509 ± 0.09,–,–
CCN(Cc1ccncc1)C(=O)C(CO)c1ccccc1 (stereo unspecified) [Tropicamide],0.24 ± 0.0069,0.308 ± 0.02,0.266 ± 0.0032,0.212 ± 0.027,0.174 ± 0.0051,0.158 ± 0.0048,0.289 ± 0.021,0.416 ± 0.022,0.19 ± 0.0057,0.249 ± 0.054,0.527 ± 0.08,0.413 ± 0.013,0.33 ± 0.0058
CC(C)(C)NC[C@@H](O)COc1cccc2c1CCCC2=O [(+) -Levobunolol hydrochloride],0.226 ± 0.012,0.291 ± 0.0069,0.267 ± 0.007,0.18 ± 0.0047,0.182 ± 0.0049,0.136 ± 0.003,0.459 ± 0.021,0.467 ± 0.022,0.205 ± 0.021,0.224 ± 0.017,0.546 ± 0.077,0.412 ± 0.012,0.339 ± 0.013
CNc1ncnc2c1ncn2[C@@H]1O[C@H](CO)[C@@H](O)[C@H]1O [N6-methyladenosine],0.283 ± 0.008,0.334 ± 0.023,0.263 ± 0.0068,0.261 ± 0.012,0.189 ± 0.003,0.15 ± 0.0032,0.343 ± 0.044,0.416 ± 0.023,0.21 ± 0.0029,0.209 ± 0.0066,0.539 ± 0.094,0.28 ± 0.065,0.364 ± 0.0048
CC(C)Oc1ccc2c(=O)c(-c3ccccc3)coc2c1 [Ipriflavone],0.196 ± 0.0047,0.25 ± 0.018,0.231 ± 0.0093,0.186 ± 0.015,0.117 ± 0.02,0.138 ± 0.0016,0.345 ± 0.098,0.4 ± 0.021,0.191 ± 0.018,0.211 ± 0.039,0.464 ± 0.025,0.402 ± 0.014,0.285 ± 0.012
COC1=CC(=O)C[C@@H](C)[C@]12Oc1c(Cl)c(OC)cc(OC)c1C2=O [Griseofulvin],0.223 ± 0.0068,0.2842 ± 0.002,0.2487 ± 0.002,0.208 ± 0.021,0.0853 ± 0.0022,0.135 ± 0.006,0.241 ± 0.051,0.385 ± 0.11,0.174 ± 0.0029,0.233 ± 0.022,0.514 ± 0.041,0.416 ± 0.013,0.21 ± 0.032
O=C(O)CN(CCN(CC(=O)O)CC(=O)O)CCN(CC(=O)O)CC(=O)O [Pentetic acid],0.049 ± 0.00062,0.0429 ± 0.00085,0.03913 ± 0.00012,0.04467 ± 5.8e-05,0.0427 ± 0.00091,0.0607 ± 0.00086,0.115 ± 0.02,0.0868 ± 0.024,0.0936 ± 0.0035,0.0709 ± 0.0042,0.0804 ± 0.0038,0.0559 ± 0.0086,0.061 ± 0.001
CCOC(=O)OC(C)OC1=C(C(=O)Nc2ccccn2)N(C)S(=O)(=O)c2ccccc21 (stereo unspecified) [Ampiroxicam],0.228 ± 0.015,0.27 ± 0.0052,0.255 ± 0.0083,0.183 ± 0.018,0.165 ± 0.007,0.157 ± 0.0076,0.237 ± 0.034,0.339 ± 0.033,0.206 ± 0.024,0.266 ± 0.048,0.582 ± 0.1,0.415 ± 0.01,0.293 ± 0.019
